Screening results: PubChem, National Center for Advancing Translational Sciences (NCATS)
Sampled rows, rich in hits. Any-hit rate of the full collection: about 19%.
HT1080NT lethal = kills 2HG-producing HT-1080-NT fibrosarcoma cells; actives 1.6% (n = 360,000); HT-1080-NT fibrosarcoma viability, CellTiter-Glo ATP luminescence, 48 h; Potency, µM (series often up to 46.1 µM), for the others: top-dose activity, negative = less viability, hits mostly cytotoxic;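 also: NT is the 2HG producing partner of a matched IDH1 knockdown line; potency is read from the fitted curve at half-maximal effect; 0% = DMSO-treated cells and -100% = media-only wells without cells; nearly all actives have a fitted effect of over 55% in size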
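HT-1080-NT fibrosarcoma cells (2HG-overproducing), 750 cells/well in RPMI with 5% FBS, dosed after 2 h and incubated 48 h at 37C. CellTiter-Glo luminescence normalized to DMSO and no-cell wells; concentration-response curves fitted and classed.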
TDP1 cell CPT = growth inhibition of DT40 Tdp1-/-;hTDP1 cells with camptothecin (screen for TDP1 inhibitors); chicken DT40 Tdp1-/-;hTDP1 cells + 20 nM CPT, ATP luminescence, 48 h; Potency, µM (doses to about 46.2 µM), without a hit: top-dose activity change, negative = growth inhibition, usual class: inhibitors; actives 12% (n = 420,000); also: potency is read from the fitted curve at half-maximal effect; nearly all actives have a fitted effect of over 55% in size
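Chicken DT40 Tdp1-/- cells stably complemented with human TDP1 were seeded at 400 cells/well in medium containing 20 nM camptothecin, exposed to pin-transferred compounds, and grown at 37 °C for at least 48 hr. Viability was read as ATP luminescence.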
uPA surface inh = inhibitors of cell surface uPA generation; cell surface uPA generation assay, qHTS; Potency, µM (doses to about 38.3 µM), inactives show at the top dose activity change, negative = inhibition, actives largely listed as inhibitors; actives 0.31% (n = 330,000); AID 540303; active = well fitted inhibition curve with a large enough effect; inconclusive = small, poorly fitted or top-dose-only effect; inactive = no such curve, though single readings can be large or run the other way; tested in mouse RAW 264.7 cells; also: potency is read from the fitted curve at half-maximal effect; nearly all actives have a fitted effect of over 55% in size
DT40 TDP1 no CPT = qHTS for Inhibitors of human tyrosyl-DNA phosphodiesterase 1 (TDP1): qHTS in cells in absence of CPT; DT40 Tdp1-/- hTDP1 cells, no CPT, ATP luminescence, 48 h; Potency, µM (highest dose often 46.2 µM), for the others: at the top dose activity change, negative = growth inhibition, actives largely listed as inhibitors; actives 15% (n = 420,000); also: potency is read from the fitted curve at half-maximal effect; nearly all actives have a fitted effect of over 55% in size
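No-CPT arm: Tdp1-/-;hTDP1 DT40 cells (400/well) plus compounds, incubated ≥48 hr at 37 °C. Readout CellTiter-Glo luminescence.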
IL-1B inflam inh = inhibitors of inflammasome signaling (IL-1 beta secretion); actives 4.7% (n = 360,000); THP-1 LPS/ATP IL-1B secretion, AlphaLISA, 16 h; hits give low values; activity change, % at 57.5 µM; AID 743279; in the data active = activity change below about -50%; inconclusive = mostly about -30% to -49%
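THP-1 cells pretreated 1 hr with compounds (up to 57.5 uM final), then stimulated with LPS (250 ng/mL final) plus ATP (1.25 mM final); secreted IL-1B measured by AlphaLISA after 16 hr, decreased signal indicating inhibition.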
HT1080 IDH1KD tx = toxicity to HT-1080 IDH1 knockdown cells (counter line); actives 2% (n = 360,000); HT-1080 IDH1 knockdown viability, ATP luminescence, 48 h; Potency, µM (doses to about 46.1 µM), inactives show at the top dose activity, negative = toxicity, actives largely listed as cytotoxic;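 also: potency is read from the fitted curve at half-maximal effect; 0% = DMSO wells and -100% = cell-free medium wells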
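In this qHTS, HT-1080 cells depleted of IDH1 are exposed for 48 h at 37 °C to compound titrations. Toxicity is scored from CellTiter-Glo luminescence, with DMSO as full viability and medium alone as none.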
The depositor's hits bear a star; ? = inconclusive; · = no result shown; ! = not active in a repeat; [ ] = remark or other dose. Unless noted, calls follow the shape of the dose curve; as a rule, active = well fitted curve in the direction sought with a large enough effect; inconclusive = small, poorly fitted or top-dose-only effect, or another doubt; inactive = no such curve, though single readings can be large; an effect the other way counts as inactive or inconclusive. Unless noted, % is scaled to controls: 0 for no effect and ±100 for the full control effect.

SMILES	HT1080NT lethal	TDP1 cell CPT	uPA surface inh	DT40 TDP1 no CPT	IL-1B inflam inh	HT1080 IDH1KD tx
CCc1nc2c(OCCOc3ccc(F)cc3)cccn2c1N(C=O)Cc1ccccc1	?	20.6µM*	·	?	-59.0*	5.9%
O=[N+]([O-])c1cccc(CN2CCC(Cc3ccccc3)CC2)c1	-8.1%	23.1µM*	6.0%	-56.4%	-2.0	-14.1%
CCOc1ccccc1NC(=O)Nc1cccc(C(C)=O)c1	-3.8%	29.1µM*	-2.6%	-30.1%	-6.5	-1.3%
OC12CC3C[C@H](C1)C(N1CCOCC1)[C@@H](C3)C2 (stereo not given in full)	6.5%	-7.1%	1.5%	0.6%	12.1	1.5%
CCc1nc2ccc(C(=O)N(C)CCCN(C)C)cn2c1N(C)C(=O)C1CCCCC1	25.9%	-7.4%	·	-10.7%	0.0	8.1%
Cc1cc(NS(=O)(=O)c2ccc(Nc3nc(-c4ccc(C)c(C)c4)cs3)cc2)no1	-10.3%	?	0.0%	?	-56.2*	-16.1%
CC(C)c1ccc(NC(=O)COc2ccc(F)cc2C(=O)c2cnn(-c3ccccc3)c2)cc1	-24.6%	?	-3.1%	13µM*	26.3	?
CC(=O)c1cccc(NC(=O)C2(C)Cc3c(-c4cccc(C(N)=O)c4)ccnc3O2)c1 (stereo not given)	?	?	·	?	-23.3	?
CCCNC(=O)C1(C)CCN(C(=O)c2c(Cl)cccc2Cl)C1 (stereo not given)	7.4%	0.1%	·	5.7%	-10.3	5.7%
COc1cc(C(=O)NCc2nnc(SCC(=O)Nc3nccs3)o2)cc(OC)c1OC	19.4%	13.5%	3.7%	-0.5%	36.3	15.4%
COc1ccccc1OCCn1cc(C(=O)c2ccco2)c2ccccc21	-14.9%	?	-1.1%	18.4µM*	-18.3	-14.0%
CCn1cc(-c2cc(C(=O)O)c3ccccc3n2)cn1	-31.3%	9.2µM*	-14.3%	?	38.2	?
Cc1ccc(CC(=O)Nc2ccc(S(=O)(=O)Nc3ncccn3)cc2)cc1	2.0%	44.6%	3.2%	24.6%	10.6	4.0%
COc1ccc(C(=O)OCC(=O)N2CCN(S(=O)(=O)c3ccc(C)cc3)CC2)cc1[N+](=O)[O-]	8.3%[9.24 µM]	-7.6%	-16.6%	?	0.0	2.4%
O=C(CSc1nnc(-c2ccc(Br)cc2)n1CCc1ccccc1)NC1CCS(=O)(=O)C1 (stereo not given)	-0.3%	-4.6%	0.0%	-22.5%	0.0	5.0%
CC1(C(=O)Nc2cccc3cccnc23)CCN1Cc1ccccc1OC(F)F (stereo not given)	?	?	·	14.6µM*	-9.3	?
COCCNc1ncnc2ccc(-c3ccccc3C)cc12	·	10.3µM*	·	20.6µM*	·	·
CC(C)(C)c1nn(-c2ccccc2)c2[nH]c(=O)c(CNc3ccc4c(c3)OCCO4)cc12	?	-29.5%	-7.4%	-20.5%	27.7	?
N#CC1(NC(=O)CN2C(=O)NC3(CCCCCC3)C2=O)CCCCC1	4.7%	-5.9%	1.1%	4.8%	14.1	4.5%
CC(=O)N1CCN(S(=O)(=O)c2cccc(C(=O)NCCC3=CCCCC3)c2)CC1	?	2.91µM*	-3.6%	-18.5%	-5.8	-6.7%
Cc1cc(Cl)ccc1NC(=S)NCCc1ccc(Cl)cc1	?	?	4.0%	?	-20.3	?
COc1cc2c(cc1OC)n(CC(=O)c1cc(C)ccc1C)c(=O)n1nc(CCn3nc(C)cc3C)nc21	·	6.1%	·	-22.7%	·	·
COC(=O)[C@]1(Cc2ccccc2)N[C@H](c2ccc(-c3ccc(Cl)c(Cl)c3)cc2)[C@@H]2C(=O)N(C)C(=O)[C@@H]21	0.9%	18.4µM*	-27.4%	18.4µM*	-25.1	-12.9%
Cc1ccc(S(=O)(=O)N(C)CCN(C)c2nc(-c3cccs3)nc3ccccc23)cc1	12.1%	?	·	20µM*	·	22.5%
COc1ccc(CNc2ncnc3c2cnn3-c2ccc(C)c(C)c2)cc1	·	-12.1%	·	-9.7%	·	·
SMILES	HT1080NT lethal	TDP1 cell CPT	uPA surface inh	DT40 TDP1 no CPT	IL-1B inflam inh	HT1080 IDH1KD tx
COc1cc2nc(N3CCCN(C)CC3)nc(NC3CCN(Cc4ccccc4)CC3)c2cc1OC	10µM*	2.51µM*	·	3.98µM*	·	7.08µM*
Cc1ccc2[nH]c3c(=O)n(CCN4CCNCC4)cnc3c2c1	-4.8%	-2.1%	2.2%	-13.5%	14.7	-17.2%
COc1cc(OC)c(C(=O)OC(C)C(=O)Nc2cccc(C(F)(F)F)c2)cc1OC (stereo not given)	-2.5%	23.1µM*	1.5%	?	9.5	-19.8%
Cn1cccc1C(=O)N1CCC2(CC1)CN(C(=O)Nc1cccc(F)c1)C2	·	-9.6%	·	?	·	·
CC(=O)Oc1ccccc1/C=C/c1ccc2ccccc2[n+]1C	?	20.6µM*	?	16.4µM*	-57.1*	?
CC(C)S(=O)(=O)NC(=O)C1(C)CCN1C(=O)Cc1ccccc1 (stereo not given)	0.0%	6.6%	·	-10.9%	11.5	7.9%
COCCn1c(SCC(=O)Nc2ccc(F)c(Cl)c2)nc2c(oc3ccccc32)c1=O	·	5.17µM*	·	?	·	·
CCC1CCCCN1C(=O)CSc1nnc(-c2cccc(Cl)c2)o1 (stereo not given)	1.4%	25.9µM*	-3.6%	23.1µM*	-20.9	-3.7%
COc1cccc2sc(Nc3nc(-c4ccncc4)cs3)nc12	2.31µM*	4.61µM*	9.4%	2.91µM*	39.6	2.31µM*
Cc1oc(-c2cccc(NC(=O)c3ccccn3)c2)nc1CNC(=O)c1ccc(C(F)(F)F)cc1	·	-0.4%[9.04 µM]	·	-24.4%	·	·
CN1C(=O)CCS(=O)(=O)C1c1ccc(Cl)c(Cl)c1 (stereo not given)	12.9%	-4.8%	·	-0.9%	2.8	7.0%
Nc1c(C(=O)OCC(=O)NCc2ccccc2)[nH]c(=O)[nH]c1=O	-0.4%	-3.3%	2.5%	6.3%	2.7	3.7%
COc1ccc(-c2onc(C)c2C)cc1S(=O)(=O)Nc1cccc(C#N)c1	·	23.1µM*	·	20.6µM*	·	·
Cc1ccc(C(=O)CSc2nc3cc(C(=O)NC4CCCC4)ccc3c(=O)n2CC2CCCO2)cc1 (stereo not given)	·	-6.5%	·	-16.4%	·	·
CN(CC(=O)Nc1cccc(F)c1)CC(=O)Nc1ccccc1Oc1ccccc1	1.2%	?	13.6%	?	-20.2	0.0%
COc1ccc(NC(C)C(=O)N/N=C/c2ccccc2OCc2ccc(Br)cc2)cc1 (stereo not given)	-2.8%	?	-0.7%	22.4µM*	-12.1	-0.4%
